An excerpt weighted towards active compounds, which were near 21% of everything screened.
IL1B secr inh: inflammasome signaling inhibition, IL-1 beta readout; 360,000 tested, 4.7% active; AID 743279; THP-1 LPS/ATP IL-1B secretion, AlphaLISA, 16 h; stronger effect = lower value; activity change, % at 57.5 µM; in the data active = activity change below about -50%; inconclusive = mostly about -30% to -49%; also: % is scaled to controls: 0 for no effect and ±100 for the full control effect
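THP-1 cells pretreated 1 hr with compounds (up to 57.5 uM final), then stimulated with LPS (250 ng/mL final) plus ATP (1.25 mM final); secreted IL-1B measured by AlphaLISA after 16 hr, decreased signal indicating inhibition.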
DRD3 agonist: D3 dopamine receptor (human) agonism | max activation, % | D3R DiscoveRx beta-arrestin cells, luminescence, 90 min | P35462 | 410,000 tested, 0.58% active; in the data active = max activation above about 30%; also: 0% is about no effect
Target sequence (P35462 whole entry, looked up): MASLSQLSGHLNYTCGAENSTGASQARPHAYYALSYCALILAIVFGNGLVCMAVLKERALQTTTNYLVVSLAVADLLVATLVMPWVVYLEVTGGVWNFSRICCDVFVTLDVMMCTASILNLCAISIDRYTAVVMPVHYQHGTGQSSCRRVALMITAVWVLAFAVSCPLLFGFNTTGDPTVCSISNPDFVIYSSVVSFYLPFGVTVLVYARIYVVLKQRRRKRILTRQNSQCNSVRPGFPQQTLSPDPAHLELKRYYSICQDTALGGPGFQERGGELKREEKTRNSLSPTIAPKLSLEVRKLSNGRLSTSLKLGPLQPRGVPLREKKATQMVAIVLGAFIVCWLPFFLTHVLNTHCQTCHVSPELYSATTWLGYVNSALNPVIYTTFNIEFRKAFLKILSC
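Cells at 1500/well, incubated overnight, then treated with pinned compounds (dopamine as control) for 90 min at 37 degrees C. DiscoveRx reagent added for 30 - 60 minutes at room temperature; luminescence read.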
TDP1 cell CPT: DT40-hTDP1 cell growth loss with CPT; 420,000 tested, 12% active; Potency, µM (top dose mostly 46.2 µM), without a hit: at the top dose activity change, negative = growth inhibition, most hits filed as inhibitors; chicken DT40 Tdp1-/-;hTDP1 cells + 20 nM CPT, ATP luminescence, 48 h; also: potency is read from the fitted curve at half-maximal effect; % is scaled to controls: 0 for no effect and ±100 for the full control effect; nearly all actives have a fitted effect of over 55% in size
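Cell growth measured by CellTiter-Glo luminescence after a minimum 48 h, 37 C compound exposure with 20 nM CPT in Tdp1-knockout DT40 cells stably expressing hTDP1, seeded 400/well; qHTS titration format.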
ClpP mod: qHTS Assay for Activators of ClpP | ATP-dependent Clp protease proteolytic subunit (Bacillus subtilis (strain 168)), P80244 | purified B. subtilis ClpP, FRET peptide cleavage, 20 min | Potency, µM (titrated, usually from 57.5 µM), without a hit: at the top dose activity change, negative = active | 340,000 tested, 1.9% active; active = well fitted falling curve with a large enough effect; inconclusive = small, poorly fitted or top-dose-only effect; inactive = no such curve, though single readings can be large or run the other way; also: potency is read from the fitted curve at half-maximal effect; the source files actives as falling curves though it sought activators and does not explain the sign; nearly all actives have a fitted effect of over 65% in size
Target sequence (P80244 whole entry, looked up): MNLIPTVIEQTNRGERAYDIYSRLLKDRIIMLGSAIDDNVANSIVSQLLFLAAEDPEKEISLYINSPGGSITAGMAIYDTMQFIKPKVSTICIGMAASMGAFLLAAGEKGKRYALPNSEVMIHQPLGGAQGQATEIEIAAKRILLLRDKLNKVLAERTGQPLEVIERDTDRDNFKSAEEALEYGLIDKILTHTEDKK
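FRET quenching reversal measured ClpP activation: 10 microg/mL B. subtilis ClpP at pH 8 with the FRET-FV decapeptide, read at 430 nm after 320 nm excitation. The 20-min minus 0-min signal was scaled between DMSO/no-enzyme wells and ADEP (5.8 microM final).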
DRD3 antagonist: D3 dopamine receptor (human) antagonism; D3R cells, DiscoveRx beta-arrestin luminescence, antagonist mode; stronger effect = lower value; max response, negative = inhibition, %; 360,000 tested, 2.5% active; in the data active = max response below about -50%; inconclusive = no clear call, values can overlap the other calls; also: % is scaled to controls: 0 for no effect and ±100 for the full control effect
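Cells expressing the human receptor were seeded at 1500 cells/well, incubated overnight at 37 degrees C in 5% CO2, then exposed to library compounds with dopamine controls for 90 minutes at 37 degrees C before luminescent detection.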
TDP1 cell noCPT: qHTS for Inhibitors of human tyrosyl-DNA phosphodiesterase 1 (TDP1): qHTS in cells in absence of CPT. DT40 Tdp1-/- hTDP1 cells, no CPT, ATP luminescence, 48 h. Potency, µM (titrated, usually from 46.2 µM), for inactives: at the highest dose activity change, negative = growth inhibition, most hits filed as inhibitors. 420,000 tested, 15% active; also: potency is read from the fitted curve at half-maximal effect; % is scaled to controls: 0 for no effect and ±100 for the full control effect; nearly all actives have a fitted effect of over 55% in size
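No-CPT arm: Tdp1-/-;hTDP1 DT40 cells (400/well) plus compounds, incubated ≥48 hr at 37 °C. Readout CellTiter-Glo luminescence.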
Active calls of the source: *; [ ] = dose if it differs, or a comment. Unless noted, calls follow the shape of the dose curve; as a rule, active = well fitted inhibition curve with a large enough effect; inconclusive = small, poorly fitted or top-dose-only effect; inactive = flat fitted curve, though single readings scatter.

`Cc1ccc(S(=O)(=O)N2[C@@H](Cc3ccccc3)CO[C@H]2CC(=O)c2ccccc2)cc1` gave IL1B secr inh -6.1, DRD3 agonist -11.4, TDP1 cell CPT -22.8%, ClpP mod -10.0%, DRD3 antagonist -26.9 and TDP1 cell noCPT -26.8%.
`Cc1c(CCOC(=O)c2cc([N+](=O)[O-])cc([N+](=O)[O-])c2)sc[n+]1CCCCS(=O)(=O)[O-]` gave IL1B secr inh 27.0, DRD3 agonist 0.1, TDP1 cell CPT 0.4%, ClpP mod 0.3%, DRD3 antagonist 4.9 and TDP1 cell noCPT 4.6%.
COc1ccc(/C=N/N2CCN(C)CC2)c(OC)c1OC was read as IL1B secr inh 21.8, DRD3 agonist 1.4, TDP1 cell CPT 3.9%, DRD3 antagonist 16.7 and TDP1 cell noCPT 5.8%.
`C/C(=C\C(=O)c1ccc(Br)cc1)Nc1cccc(Cl)c1` gave IL1B secr inh 17.8, DRD3 agonist 3.2, TDP1 cell CPT -1.7%, ClpP mod -0.4%, DRD3 antagonist -8.7 and TDP1 cell noCPT -25.1%.
O=C(NCCO)c1ccccc1O was read as IL1B secr inh -1.5, DRD3 agonist -0.9, TDP1 cell CPT -3.4%, ClpP mod 31.6µM*, DRD3 antagonist 7.3 and TDP1 cell noCPT -4.3%.
For Cc1csc(N(C(=O)c2cccc(S(=O)(=O)N(C)C)c2)c2ccccc2)n1 the results were IL1B secr inh -14.4, DRD3 agonist -1.4, TDP1 cell CPT 14.6µM*, ClpP mod -1.1%, DRD3 antagonist -19.5 and TDP1 cell noCPT inconclusive.
Screening CN1CCN(C(=S)SCC(=O)N2CCCc3ccccc32)CC1 returned IL1B secr inh -2.9, DRD3 agonist -50.1, TDP1 cell CPT 7.1%, ClpP mod 3.7%, DRD3 antagonist -60.5* and TDP1 cell noCPT -27.9%.
For CC(C)(C)NC(=O)c1ccc2c(c1)CCO2 the results were IL1B secr inh 3.6, DRD3 agonist 5.1, TDP1 cell CPT -7.4%, ClpP mod 0.7%, DRD3 antagonist -5.1 and TDP1 cell noCPT -14.2%.
Screening Cc1ccc(C(=O)N/N=C/c2ccc([N+](=O)[O-])s2)cc1 returned IL1B secr inh -18.7, DRD3 agonist -14.4, TDP1 cell CPT 8.2µM*, ClpP mod -0.8%, DRD3 antagonist -21.0 and TDP1 cell noCPT 7.31µM*.
For CNC(=O)C1CCC(Cn2c(=O)c3sccc3n(CC(=O)NCc3ccccc3)c2=O)CC1 (configuration not stated) the results were DRD3 agonist 0.2, TDP1 cell CPT inconclusive, ClpP mod -1.1% and TDP1 cell noCPT inconclusive.
Clc1cccc(N2CCN(c3ncnc4c3nc3n4CCCCC3)CC2)c1 was read as DRD3 agonist 1.4, TDP1 cell CPT 14.6µM*, ClpP mod 0.2% and TDP1 cell noCPT 10.3µM*.
Screening Cc1ccc(C(=O)Nc2ccccc2C(=O)NCc2ccco2)cc1S(=O)(=O)N1CCCCC1 returned IL1B secr inh 1.7, DRD3 agonist 1.8, TDP1 cell CPT inconclusive, ClpP mod inconclusive, DRD3 antagonist 6.4 and TDP1 cell noCPT 16.4µM*.
CC1CCN(S(=O)(=O)c2ccc3c(c2)oc(=O)n3CC(=O)O)CC1 was read as DRD3 agonist -3.4, TDP1 cell CPT -5.0%, ClpP mod -4.8% and TDP1 cell noCPT -8.8%.
For COc1cc(-c2cc(C)c3cccc(OC)c3n2)cc2c1OCCN(C(=O)CCn1nc(C)cc1C)C2 the results were TDP1 cell CPT -14.6%[9.04 µM] and TDP1 cell noCPT 18.4µM*.
NC(=O)c1cc[n+](CC2=C(C(=O)[O-])N3C(=O)[C@@H](NC(=O)Cc4cccs4)[C@H]3SC2)cc1 was read as DRD3 agonist 7.4, TDP1 cell CPT -5.6%[21.1 µM] and TDP1 cell noCPT -19.5%[21.1 µM].
`Cc1ccc(CNC(=O)c2nccnc2C(=O)O)cc1` gave IL1B secr inh 7.3, DRD3 agonist -9.0, TDP1 cell CPT 8.0%, DRD3 antagonist -11.3 and TDP1 cell noCPT 18.7%.
Screening CC(C)(C)c1ccc(C(=O)c2cn[nH]c2-c2ccccc2O)cc1 returned IL1B secr inh -19.3, DRD3 agonist 1.0, TDP1 cell CPT inconclusive, DRD3 antagonist -16.4 and TDP1 cell noCPT inconclusive.
For Cc1cccc(N2CCN(c3nc4ccc(C(=O)c5ccccc5)cc4n4cnnc34)CC2C)c1 (configuration not stated) the results were DRD3 agonist -2.1, TDP1 cell CPT 18.4µM*, ClpP mod -1.9% and TDP1 cell noCPT 13µM*.
For O=C(c1ccccc1)N1CCN(C2c3cccc4cccc(c34)C2NS(=O)(=O)c2ccccc2)CC1 (configuration not stated) the results were IL1B secr inh -5.1, DRD3 agonist -3.3, TDP1 cell CPT inconclusive, ClpP mod -1.7%, DRD3 antagonist 16.0 and TDP1 cell noCPT inconclusive.
Nc1cc([N+](=O)[O-])ccc1OCc1ccccc1 was read as IL1B secr inh 6.6, DRD3 agonist -1.1, TDP1 cell CPT 18.4µM*, ClpP mod 0.0%, DRD3 antagonist -10.1 and TDP1 cell noCPT inconclusive.
For CC(C)(C)OC(=O)NCC1CCC(C(=O)NC[C@H](CC(=O)O)c2ccc(Cl)cc2)CC1 (some centres not stated) the results were IL1B secr inh -4.0, DRD3 agonist -13.3, TDP1 cell CPT -6.4%, DRD3 antagonist inconclusive and TDP1 cell noCPT -5.2%.
Cc1ccc(C(C(=O)NCC2CCCO2)N(Cc2ccccc2)C(=O)c2ccc(-c3ccccc3)[nH]2)o1 (configuration not stated) was read as IL1B secr inh -78.6*, DRD3 agonist 2.2, TDP1 cell CPT inconclusive, ClpP mod inconclusive, DRD3 antagonist 28.1 and TDP1 cell noCPT inconclusive.
Cc1ccc(C)c(N2N=C(C(=O)Nc3cccc(S(=O)(=O)N4CCCCC4)c3)CCC2=O)c1 was read as IL1B secr inh 0.3, DRD3 agonist 1.7, TDP1 cell CPT inconclusive, ClpP mod -1.0%, DRD3 antagonist inconclusive and TDP1 cell noCPT inconclusive.
`Cc1ccccc1S(=O)(=O)Cc1ccc(C(=O)NCCN(C)Cc2ccccc2)o1` gave IL1B secr inh 7.1, DRD3 agonist -19.2, TDP1 cell CPT -27.6%, ClpP mod -2.7%, DRD3 antagonist -29.9 and TDP1 cell noCPT -6.4%.

Compound activity as filed in PubChem.
